From the supplement of paper PMC6555819

Assays:
Experiment in all cases: PBM binding z-score (relative to random genomic background probes); higher = stronger binding; sequences stand for … in GC…GCGATTGACAGCGTAGAATGAAGG
[1] = tested on: FXR:RXRa (NR concentration 270 nM, RXRa partner concentration 90 nM)
Procedure, shortened: (§1)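 Random background probes are the reference for binding z-scores. These scores derive from regression-normalized fluorescence on custom Agilent 4×180K protein-binding microarrays incubated 1 h with ligand-free nuclear receptor dimers. Binding was detected with antibodies against each partner (one per run).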

[2] = tested on: LXRa:RXRa (NR concentration 270 nM, RXRa partner concentration 90 nM)
Procedure, shortened: as §1

[3] = tested on: LXRa homodimer (NR concentration 270 nM)
Procedure, shortened: as §1

[4] = tested on: LXRb:RXRa (NR concentration 270 nM, RXRa partner concentration 90 nM)
Procedure, shortened: as §1

[5] = tested on: LXRb homodimer (NR concentration 270 nM)
Procedure, shortened: as §1

[6] = tested on: PPARa:RXRa (NR concentration 270 nM, RXRa partner concentration 90 nM)
Procedure, shortened: as §1

[7] = tested on: PPARg:RXRa (NR concentration 180 nM, RXRa partner concentration 90 nM)
Procedure, shortened: as §1

[8] = tested on: PPARg:RXRa 270nM:90nM, anti-RXR (NR concentration 270 nM, RXRa partner concentration 90 nM)
Procedure, shortened: as §1

[9] = tested on: PPARg:RXRa 30nM:10nM, anti-RXR (NR concentration 30 nM, RXRa partner concentration 10 nM)
Procedure, shortened: as §1

[10] = tested on: PPARg:RXRa 90nM:30nM, anti-RXR (NR concentration 90 nM, RXRa partner concentration 30 nM)
Procedure, shortened: as §1

Sequence	PBM binding z-score [1]	PBM binding z-score [2]	PBM binding z-score [3]	PBM binding z-score [4]	PBM binding z-score [5]	PBM binding z-score [6]	PBM binding z-score [7]	PBM binding z-score [8]	PBM binding z-score [9]	PBM binding z-score [10]
ATCTCTAGGGAACCAAGTTCAGTGAATGCCGAAC	-0.221	0.011	0.471	0.284	0.239	0.00792	-0.0553	0.046	0.00419	0.0789
AGTATTAGTTGAGACGAGGGCAACCGATAGGTTG	0.842	0.556	0.129	0.258	0.115	0.567	0.552	0.313	0.0784	0.559
GTACCAAGGTGAATAGGTCGTTGAAGAGTAGGCG	1.03	0.815	0.077	0.828	-0.492	2.34	1.56	2.06	0.379	1.17
AGAATGAGGTTATACGTAGATCAGGGTAGAAAGT	2.27	1.96	0.00674	1.65	0.246	3.21	2.08	2.36	0.669	1.22
TCTGCTAGGTCAGTTGGTGAGCTAACGAGCTGCC	0.898	0.467	-0.796	-0.0479	0.264	0.853	-0.0831	1.38	1.18	1.13
CGTCCAAGGTCAAGGTCAGCGAAAGAGACTCGAA	7.53	5.5	1.11	4.65	0.78	5.89	6.76	6.42	3.23	5.28
TCTAGCAGGCCTGAGGGTCACTCAAGAGGTACGG	1.03	1.18	-0.547	1.32	-1.24	2.38	0.588	1.57	1.62	1.44
TCTCGGAGGACACGCAAGGTCAGAGCTCGACATC	1.49	2.26	1.31	1.58	-0.475	2.1	0.475	1.39	2.16	1.64
CCTCGGAGGACAACAGGAGGTCAGAGTTGCCAGA	1.11	2.05	2.59	1.57	-0.486	2.02	0.634	0.674	-0.404	0.264
AGAATGAGGTTACCAAGGATCAGGGAAACGCTTG	1.77	4.49	-0.144	2.06	-0.102	3.69	2.58	2.47	1.09	1.97
GCTAGCAGGCCATATGGGTCACTCAATGACGGGC	0.207	0.285	-0.185	0.489	-0.907	1.98	1.57	1.27	-0.31	0.766
TCTAGGAGGACACGAAAGGTCAGAGCTCGACATC	3.28	3.77	3.29	3.49	-0.113	3.91	1.98	3.19	2.99	2.51
TAGCCTAGGTCGGATCGGGCCAGTATACGCTATA	-0.358	-0.506	-0.432	-0.741	-0.754	-0.324	0.0462	-0.371	-0.755	-0.538
CCGATTGGGGCAAAGGTTACCATACTCAGTACGA	1.84	1.62	-0.0955	2.33	-0.878	4.89	8.96	8.43	7.85	8.46
TAGCCTAGGTGATGGGCCAGTATACCACGCGAAC	-0.85	-0.73	-0.59	-0.909	-0.955	-0.386	0.501	0.427	-0.547	-0.0568
ATATGTAGGTTAGCTGGGGTAATTCAGACTAGGC	0.983	0.79	0.216	1.28	0.815	2.91	3.61	3	0.942	2.01
AGAATGAGGTTACCAAAGATCAGGGACACGCTTG	2.25	6.38	-0.0151	3.01	-0.234	3.38	2.84	2.9	0.908	2.29
GCTCGGAGGGCAAGGTCAGAGCTTTGTCCGTAGA	2.16	2.05	-0.485	1.26	-1.03	3	1.23	2	-0.62	0.771
CCTGCTAGGTCAATGGTTAGCTAAAGCAGCTCGC	2.78	1.76	-0.418	1.44	-0.3	2.63	3.33	3.77	1.16	3.2
GCTAGCAGGCCATGTGGGTCACTCAATGACGGGC	-0.267	-0.154	-0.643	-0.292	-1.04	1.58	1.31	1.18	-0.316	0.415
TAGCCTAGGTCAGATCGAGCCAGTATACGCTATA	1.14	0.783	-0.473	0.421	-0.463	1.42	0.564	0.606	-0.102	0.29
TAGAGTAGGTTAGTCGGGGCATTCAGCCAACATA	0.871	0.485	0.155	0.87	1.54	1.16	0.583	1.65	0.884	1.33
AAAGACAGGTGATGAAGGTAACTCAGGCTATCAT	-0.191	-0.0472	0.0332	0.0714	-0.0721	0.593	0.785	0.567	0.567	0.473
TATACAGGGTCAAAGGCCAGATTACGAATGTCGA	7.37	6.22	2.78	4.95	2.24	6.15	8	7.46	5.15	7.09

Sequence	PBM binding z-score [1]	PBM binding z-score [2]	PBM binding z-score [3]	PBM binding z-score [4]	PBM binding z-score [5]	PBM binding z-score [6]	PBM binding z-score [7]	PBM binding z-score [8]	PBM binding z-score [9]	PBM binding z-score [10]
TTACCAAGGTGAAGGTCGCTGATCCCTCTGTAGA	1.1	0.984	-0.243	0.689	-1.18	2.43	2.63	4.12	1.98	3.68
TGAATGATGTTAAAGATCAGGGAACGTGGCGTCG	0.0753	0.0362	-0.207	-0.167	0.281	0.925	1.32	2.98	1.82	2.49
GCGACTGGGTCATCAGCAGGTTACCATAACTTAA	2.66	1.93	-0.34	2.04	-1.03	4.06	5.18	4.73	1.52	3.88
CCTGCTAGGTTAATGGTCAGCTAAAGCAGCTCGC	-0.16	0.22	-0.415	0.0198	-0.231	0.798	1.47	3.16	0.835	2.53
CTACCAAGGTGCACAAGGTCGTTGATTACTATTC	0.933	1.22	0.723	1.74	-0.173	1.69	0.548	0.538	-0.186	0.246
CAAACTAGGTCAAGAGGTCAAAGCCCGCTTCCCG	7.07	6.28	5.68	5.4	1.5	6.76	10.1	8.55	7.71	8.87
TCATATAGGTAAATGCTTGGTGAAAGTCCGATCT	0.688	0.994	0.23	0.824	-0.0277	1.12	0.522	2.24	3.68	2.72
CAAATTAGGTCAAGAGGTCAAAGTCCGCTTCCCG	7.34	6.64	6.19	6.05	2.41	6.6	9.93	8.63	8.32	9.12
ACAGACTGGTGATGAAGGTAACTCAGGCTATCAT	-0.533	-0.452	-0.433	-0.663	-0.582	-0.594	0.512	0.104	-0.179	-0.158
TCTTGTAGAACAGCAGGTTAAGAAAGCTGGCCAA	-0.25	-0.235	-0.708	-0.0015	-0.898	0.675	-0.134	1.17	2.2	1.9
TGAATGAGGTTAAAGACCAGGGAACGTGGCGTCG	2.78	2.16	-0.15	1.26	0.1	3.51	3.08	4.46	2.42	4.02
CAAACTAGGTCGCAGAGGTCAAAGTCCGTGCGTA	5.75	6.03	5.84	5.36	1.26	5.7	7.46	6.53	4.01	6.06
CGACCTAGGTCAGAACAGGACAGTGAAGGATGAT	2.95	1.5	0.143	1.08	-0.535	2.08	1.55	1.2	-0.0187	0.682
ATCGAAAGGTCGAGGTGAATATAGAGAAAGGGAA	4.19	3.5	0.21	2.79	0.889	4.65	3.91	3.97	1.51	2.95
GCTTGTGGATCAAGGTTAAGAAAGACTAAGCTAA	0.286	0.783	-0.433	0.442	-0.254	1.52	0.82	1.79	0.395	1.24
TCGTGTAGATCAATAGAGGTTAAGAAAGTGCGCT	0.712	3.48	0.576	1.76	-0.163	1.86	0.088	1.57	2.53	2.13
GCTCGGAAGACAAGGTCAGAGCTTTGTCCGTAGA	1.01	1.26	-0.528	0.906	-1.34	1.97	0.0442	0.519	-0.417	0.239
CGTCCAAGGCCATAGGAGGTCAGTGAAGACAGAT	2.46	3.14	0.814	1.69	-0.756	2.21	0.688	0.571	-0.185	0.133
GCTCGGAGGACAAGGTGAGAGCTTTGTCCGTAGA	-0.399	-0.339	-1.2	-0.463	-1.12	-0.0348	-0.809	-0.0501	-1.12	-0.422
ATACCATGGTGATCGTGAGGTCGTTGATACTAAC	0.952	0.604	0.284	1.08	-0.16	0.884	0.301	-0.0472	0.115	0.0761
TCTCGGAGGACACGAAAGGTCAGAGTTCGACATC	3.3	4.16	4.17	3.5	0.134	3.71	1.72	3.4	2.89	3.12
AATTACGGGTCAACGAGGTTATAGCACGCGTATA	7.35	6.12	3.47	4.88	1.02	6	6.93	6.19	2.81	5.1
CAAACTAAGTCAAAGGTCAAAGTCGAGCCAACCA	6.46	6.42	5.19	6.08	2.84	6.84	11.4	10.3	11.8	12.2
TCTAGCACGCCAGAGGGTCACTCAAGAGGTACGG	1.04	1.11	-0.323	0.821	-0.814	2.01	0.836	1.13	1.71	1.2
